Test results: publication PMC7862700, “An all-to-all approach to the identification of sequence-specific readers for epigenetic DNA modifications on cytosine”

What was measured:
Experiment in all cases: DAPPL (digital affinity profiling via proximity ligation, sequencing); 10 mM Tris-HCl pH 7.5, 50 mM NaCl, 1 mM DTT, 4% glycerol, room temperature, 30 min; GST-TFs on glutathione beads, 16-mer random dsDNA library, 0.1% formaldehyde crosslink after washing; high values mean tight binding
Conditions in all cases: protein: recombinant; tags: N-terminal GST; dsDNA, one strand shown
[1] = biological target: T1, FLI1 (Homo sapiens, UniProt Q01543 1-452)
T1 sequence: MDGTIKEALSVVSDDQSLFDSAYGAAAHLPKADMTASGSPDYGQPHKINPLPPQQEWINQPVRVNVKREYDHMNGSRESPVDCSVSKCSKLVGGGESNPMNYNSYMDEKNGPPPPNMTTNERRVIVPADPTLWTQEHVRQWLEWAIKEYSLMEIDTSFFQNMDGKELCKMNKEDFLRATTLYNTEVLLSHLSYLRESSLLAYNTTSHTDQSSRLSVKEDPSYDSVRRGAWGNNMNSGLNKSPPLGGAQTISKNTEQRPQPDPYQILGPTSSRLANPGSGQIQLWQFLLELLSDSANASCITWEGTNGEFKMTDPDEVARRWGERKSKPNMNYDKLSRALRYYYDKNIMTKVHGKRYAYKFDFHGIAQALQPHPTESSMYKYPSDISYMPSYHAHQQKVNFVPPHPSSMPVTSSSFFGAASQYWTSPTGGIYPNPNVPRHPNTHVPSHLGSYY
Summary of the method: (§1)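 GST fusions of human transcription factors were expressed in yeast and captured with glutathione beads. Once given DNA barcodes and pooled alongside a tag-only sample, they were incubated for 30 min at room temperature with 200 nmole of a random double-stranded 16-mer DNA library in Tris/NaCl/DTT/glycerol buffer, then washed, crosslinked (0.1% formaldehyde), proximity-ligated, PCR-amplified and sequenced on an Illumina NextSeq500. The binding signal of each hexamer is its read frequency for a factor divided by its frequency for the tag-only sample.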

[2] = biological target: T2, ELK1 (Homo sapiens, UniProt P19419 1-428)
T2 sequence: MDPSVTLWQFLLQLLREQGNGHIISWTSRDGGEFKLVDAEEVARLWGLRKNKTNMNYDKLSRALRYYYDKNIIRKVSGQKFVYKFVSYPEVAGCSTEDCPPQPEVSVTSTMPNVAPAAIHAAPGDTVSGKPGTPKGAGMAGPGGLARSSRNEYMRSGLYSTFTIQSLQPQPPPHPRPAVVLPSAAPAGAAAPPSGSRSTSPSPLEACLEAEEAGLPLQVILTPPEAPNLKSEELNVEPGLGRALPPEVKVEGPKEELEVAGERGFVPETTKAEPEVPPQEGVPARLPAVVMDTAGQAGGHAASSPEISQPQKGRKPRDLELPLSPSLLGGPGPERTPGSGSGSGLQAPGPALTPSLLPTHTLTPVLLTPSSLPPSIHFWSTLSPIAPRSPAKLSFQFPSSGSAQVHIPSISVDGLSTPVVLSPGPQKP
Summary of the method: as §1

[3] = biological target: T3, GABPA (Homo sapiens, UniProt Q06546 1-454)
T3 sequence: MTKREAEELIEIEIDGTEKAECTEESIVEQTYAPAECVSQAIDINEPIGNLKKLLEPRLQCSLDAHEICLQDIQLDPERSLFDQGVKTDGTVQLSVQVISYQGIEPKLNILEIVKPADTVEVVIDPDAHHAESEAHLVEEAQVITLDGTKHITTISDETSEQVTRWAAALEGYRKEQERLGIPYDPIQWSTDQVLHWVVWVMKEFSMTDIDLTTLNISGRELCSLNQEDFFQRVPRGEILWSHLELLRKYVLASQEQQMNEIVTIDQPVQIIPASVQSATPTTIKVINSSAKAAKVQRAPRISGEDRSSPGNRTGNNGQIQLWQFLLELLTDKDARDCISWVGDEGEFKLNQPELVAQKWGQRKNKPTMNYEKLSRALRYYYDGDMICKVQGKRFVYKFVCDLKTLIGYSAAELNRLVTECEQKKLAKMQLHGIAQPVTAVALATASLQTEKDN
Summary of the method: as §1

[4] = biological target: T4, ERG (Homo sapiens, UniProt P11308 1-479)
T4 sequence: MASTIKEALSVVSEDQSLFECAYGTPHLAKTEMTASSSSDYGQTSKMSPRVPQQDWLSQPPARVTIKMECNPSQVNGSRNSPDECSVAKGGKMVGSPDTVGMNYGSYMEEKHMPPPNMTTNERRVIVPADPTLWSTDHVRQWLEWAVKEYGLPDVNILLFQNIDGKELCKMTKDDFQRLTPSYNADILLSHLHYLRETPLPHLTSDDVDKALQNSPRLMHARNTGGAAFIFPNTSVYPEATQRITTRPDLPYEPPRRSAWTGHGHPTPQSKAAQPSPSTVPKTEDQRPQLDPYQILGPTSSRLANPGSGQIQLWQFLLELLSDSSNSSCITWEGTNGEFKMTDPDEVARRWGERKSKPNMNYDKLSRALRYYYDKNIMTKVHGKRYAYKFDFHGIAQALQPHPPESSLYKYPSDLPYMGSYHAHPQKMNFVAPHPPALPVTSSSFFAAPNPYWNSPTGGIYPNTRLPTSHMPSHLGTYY
Summary of the method: as §1

[5] = biological target: ELF1 (Homo sapiens, UniProt P32519 1-619)
Chain of ELF1 (P32519 whole entry): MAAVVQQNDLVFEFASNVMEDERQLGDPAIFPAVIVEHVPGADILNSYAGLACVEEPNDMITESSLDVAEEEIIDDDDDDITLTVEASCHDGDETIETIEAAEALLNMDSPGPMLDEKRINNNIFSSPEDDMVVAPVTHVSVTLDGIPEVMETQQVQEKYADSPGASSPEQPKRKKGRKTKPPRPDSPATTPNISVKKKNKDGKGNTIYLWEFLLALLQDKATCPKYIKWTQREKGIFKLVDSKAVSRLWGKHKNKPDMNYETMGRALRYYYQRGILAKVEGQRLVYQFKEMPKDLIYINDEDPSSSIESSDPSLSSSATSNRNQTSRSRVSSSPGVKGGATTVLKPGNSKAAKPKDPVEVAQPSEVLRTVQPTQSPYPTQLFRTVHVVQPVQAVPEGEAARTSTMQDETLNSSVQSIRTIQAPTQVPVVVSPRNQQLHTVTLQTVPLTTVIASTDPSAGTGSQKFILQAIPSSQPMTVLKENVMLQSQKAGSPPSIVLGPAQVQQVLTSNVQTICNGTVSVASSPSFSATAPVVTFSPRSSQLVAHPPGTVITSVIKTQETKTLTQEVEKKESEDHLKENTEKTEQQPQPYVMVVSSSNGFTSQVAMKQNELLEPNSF
Summary of the method: as §1

[6] = biological target: T5, EHF (Homo sapiens, UniProt Q9NZC4 1-300)
T5 sequence: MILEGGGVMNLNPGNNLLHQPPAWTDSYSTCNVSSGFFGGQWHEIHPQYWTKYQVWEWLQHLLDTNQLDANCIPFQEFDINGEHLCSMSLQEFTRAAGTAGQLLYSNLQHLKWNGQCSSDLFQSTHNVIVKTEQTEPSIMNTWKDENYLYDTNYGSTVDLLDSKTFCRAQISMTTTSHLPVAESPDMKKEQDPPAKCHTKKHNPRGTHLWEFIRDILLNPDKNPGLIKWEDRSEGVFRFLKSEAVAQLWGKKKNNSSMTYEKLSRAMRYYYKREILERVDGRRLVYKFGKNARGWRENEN
Summary of the method: as §1

[7] = biological target: SPI1 (Homo sapiens, UniProt P17947 1-270)
Summary of the method: as §1

[8] = biological target: SPIB (Homo sapiens, UniProt Q01892 1-262)
Chain of SPIB (Q01892 whole entry): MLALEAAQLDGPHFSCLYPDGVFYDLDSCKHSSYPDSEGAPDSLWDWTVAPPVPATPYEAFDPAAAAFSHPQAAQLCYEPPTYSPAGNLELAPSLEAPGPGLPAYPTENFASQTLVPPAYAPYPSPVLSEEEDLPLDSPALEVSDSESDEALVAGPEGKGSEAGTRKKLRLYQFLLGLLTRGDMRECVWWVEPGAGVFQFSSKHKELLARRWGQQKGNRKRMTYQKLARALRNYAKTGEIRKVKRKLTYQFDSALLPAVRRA
Summary of the method: as §1

[9] = biological target: T6, ELK3 (Homo sapiens, UniProt P41970 1-407)
T6 sequence: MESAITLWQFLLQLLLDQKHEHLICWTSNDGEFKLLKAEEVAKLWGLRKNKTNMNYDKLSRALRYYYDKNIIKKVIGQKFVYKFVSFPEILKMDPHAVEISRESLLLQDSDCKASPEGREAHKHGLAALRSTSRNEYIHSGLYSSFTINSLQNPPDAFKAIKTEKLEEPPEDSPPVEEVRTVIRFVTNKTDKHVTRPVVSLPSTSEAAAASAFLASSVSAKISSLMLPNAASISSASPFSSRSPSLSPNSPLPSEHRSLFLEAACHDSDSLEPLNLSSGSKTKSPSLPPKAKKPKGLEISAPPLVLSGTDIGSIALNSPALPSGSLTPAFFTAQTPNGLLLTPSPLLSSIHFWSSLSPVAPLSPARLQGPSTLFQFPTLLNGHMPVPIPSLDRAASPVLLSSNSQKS
Summary of the method: as §1

| Sequence | binding signal [1] | binding signal [2] | binding signal [3] | binding signal [4] | binding signal [5] | binding signal [6] | binding signal [7] | binding signal [8] | binding signal [9] |
| --- | --- | --- | --- | --- | --- | --- | --- | --- | --- |
| CTTGCT | 1.51 fold enrichment (6-mer frequency, TF over GST control) | 1.35 fold enrichment (6-mer frequency, TF over GST control) | 1.38 fold enrichment (6-mer frequency, TF over GST control) | 1.21 fold enrichment (6-mer frequency, TF over GST control) | 1.33 fold enrichment (6-mer frequency, TF over GST control) | 1.25 fold enrichment (6-mer frequency, TF over GST control) | 1.44 fold enrichment (6-mer frequency, TF over GST control) | 1.34 fold enrichment (6-mer frequency, TF over GST control) | 1.25 fold enrichment (6-mer frequency, TF over GST control) |
| CTTAGT | 1.17 fold enrichment (6-mer frequency, TF over GST control) | 1.17 fold enrichment (6-mer frequency, TF over GST control) | 1.2 fold enrichment (6-mer frequency, TF over GST control) | 1.18 fold enrichment (6-mer frequency, TF over GST control) | 1.25 fold enrichment (6-mer frequency, TF over GST control) | 1.22 fold enrichment (6-mer frequency, TF over GST control) | 1.07 fold enrichment (6-mer frequency, TF over GST control) | 1.19 fold enrichment (6-mer frequency, TF over GST control) | 1.19 fold enrichment (6-mer frequency, TF over GST control) |
| TATGGA | 1.07 fold enrichment (6-mer frequency, TF over GST control) | 1.13 fold enrichment (6-mer frequency, TF over GST control) | 1.09 fold enrichment (6-mer frequency, TF over GST control) | 1.15 fold enrichment (6-mer frequency, TF over GST control) | 1.06 fold enrichment (6-mer frequency, TF over GST control) | 1.26 fold enrichment (6-mer frequency, TF over GST control) | 1.07 fold enrichment (6-mer frequency, TF over GST control) | 1.17 fold enrichment (6-mer frequency, TF over GST control) | 1.12 fold enrichment (6-mer frequency, TF over GST control) |
| CTTTGT | 1.34 fold enrichment (6-mer frequency, TF over GST control) | 1.3 fold enrichment (6-mer frequency, TF over GST control) | 1.2 fold enrichment (6-mer frequency, TF over GST control) | 1.27 fold enrichment (6-mer frequency, TF over GST control) | 1.36 fold enrichment (6-mer frequency, TF over GST control) | 1.48 fold enrichment (6-mer frequency, TF over GST control) | 1.36 fold enrichment (6-mer frequency, TF over GST control) | 1.22 fold enrichment (6-mer frequency, TF over GST control) | 1.29 fold enrichment (6-mer frequency, TF over GST control) |
| CCCGTA | 1.14 fold enrichment (6-mer frequency, TF over GST control) | 1.11 fold enrichment (6-mer frequency, TF over GST control) | 1.2 fold enrichment (6-mer frequency, TF over GST control) | 1.2 fold enrichment (6-mer frequency, TF over GST control) | 1.25 fold enrichment (6-mer frequency, TF over GST control) | 1.24 fold enrichment (6-mer frequency, TF over GST control) | 1.19 fold enrichment (6-mer frequency, TF over GST control) | 1.14 fold enrichment (6-mer frequency, TF over GST control) | 1.32 fold enrichment (6-mer frequency, TF over GST control) |
| CTCCAA | 1.23 fold enrichment (6-mer frequency, TF over GST control) | 1.41 fold enrichment (6-mer frequency, TF over GST control) | 1.4 fold enrichment (6-mer frequency, TF over GST control) | 1.32 fold enrichment (6-mer frequency, TF over GST control) | 1.3 fold enrichment (6-mer frequency, TF over GST control) | 1.26 fold enrichment (6-mer frequency, TF over GST control) | 1.29 fold enrichment (6-mer frequency, TF over GST control) | 1.31 fold enrichment (6-mer frequency, TF over GST control) | 1.25 fold enrichment (6-mer frequency, TF over GST control) |
| CTAGCA | 1.28 fold enrichment (6-mer frequency, TF over GST control) | 1.26 fold enrichment (6-mer frequency, TF over GST control) | 1.2 fold enrichment (6-mer frequency, TF over GST control) | 1.18 fold enrichment (6-mer frequency, TF over GST control) | 1.26 fold enrichment (6-mer frequency, TF over GST control) | 1.23 fold enrichment (6-mer frequency, TF over GST control) | 1.14 fold enrichment (6-mer frequency, TF over GST control) | 1.24 fold enrichment (6-mer frequency, TF over GST control) | 1.33 fold enrichment (6-mer frequency, TF over GST control) |
